# Source: the supplement of paper PMC10037445
# In all, about 2,900 compounds were measured (“NF-kB SEAP reporter activity, fold change vs agonist alone”: median about 0.99, highest 2% from about 2.6 on). The entries come from a sample that favours the highest values as a whole.
# Legend:
# [1] = test system: RAW-Dual; test: NF-kB SEAP reporter activity, fold change vs agonist alone; higher = enhanced NF-kB activity
# Outline: (§1)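 Supernatant from RAW-Dual macrophages was read after 20 hours for IRF by QuantiLuc luminescence and for NF-κB by QuantiBlue absorbance at 620 nm. The cells (50,000 cells/well in DMEM, 384-well plates, 37 °C, 5% CO2) had received 50 nL of library stock by pin tool and, 1 h later, a PRR agonist. Reporter activity is expressed relative to agonist-alone wells as fold change, and wells were flagged cytotoxic if IncuCyte confluency was under 70% of agonist controls in both mask sets.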
# [2] = test system: RAW-Dual; test: NF-kB SEAP reporter activity, fold change vs agonist alone; cytotoxicity flag (confluency mask): not cytotoxic; higher = enhanced NF-kB activity
# Outline: as §1
# [3] = test system: RAW-Dual; test: NF-kB SEAP reporter activity, fold change vs agonist alone; cytotoxicity flag (confluency mask): cytotoxic (confluency <70% of control); higher = enhanced NF-kB activity
# Outline: as §1
# [4] = agonist: ODN 1826 (TLR9) 0.5 ug/mL
# [5] = agonist: Pam2CSK4 (TLR2/6) 0.1 ug/mL
# [6] = agonist: Pam3CSK4 (TLR2/1) 0.1 ug/mL
# [7] = library stock concentration (final ~1000-fold dilution): 10 mM, cytotoxicity flag (confluency mask): not cytotoxic, agonist: Imiquimod (TLR7) […]
# [8] = library stock concentration (final ~1000-fold dilution): 10 mM, cytotoxicity flag (confluency mask): not cytotoxic, agonist: MPLA (TLR4) […]
# [9] = library stock concentration (final ~1000-fold dilution): 10 mM, cytotoxicity flag (confluency mask): cytotoxic (confluency <70% of control), agonist: Imiquimod (TLR7) […]
# [10] = library stock concentration (final ~1000-fold dilution): 10 mM, cytotoxicity flag (confluency mask): cytotoxic (confluency <70% of control), agonist: MPLA (TLR4) […]
compound,measurement,setting,value
NC(CSCCCO)C(=O)O (centres undefined),NF-kB SEAP reporter activity,"[1]; library stock concentration (final ~1000-fold dilution): 10 mM water, cytotoxicity flag (confluency mask): not cytotoxic, agonist: Imiquimod (TLR7) […]",0.937
same,NF-kB SEAP reporter activity,"[1]; library stock concentration (final ~1000-fold dilution): 10 mM water, cytotoxicity flag (confluency mask): not cytotoxic, agonist: MPLA (TLR4) […]",1.04
NC(CSCCCO)C(=O)O (centres undefined) (library stock concentration (final ~1000-fold dilution): 10 mM water),NF-kB SEAP reporter activity,[2]; agonist: LPS (TLR4) 0.1 ug/mL,1.11
same,NF-kB SEAP reporter activity,[2]; [4],1.09
same,NF-kB SEAP reporter activity,[2]; [5],1.22
same,NF-kB SEAP reporter activity,[2]; [6],1.09
C=CC1(C)CC(OC(=O)CSC(C)(C)CNC(=O)C(N)C(C)C)C2(C)C(C)CCC3(CCC(=O)C32)C(C)C1O.Cl (centres undefined),NF-kB SEAP reporter activity,[1]; [7],0.86
same,NF-kB SEAP reporter activity,[1]; [8],1.25
C=CC1(C)CC(OC(=O)CSC(C)(C)CNC(=O)C(N)C(C)C)C2(C)C(C)CCC3(CCC(=O)C32)C(C)C1O.Cl (centres undefined) (library stock concentration (final ~1000-fold dilution): 10 mM),NF-kB SEAP reporter activity,[2]; agonist: LPS (TLR4) 0.1 ug/mL,1.22
same,NF-kB SEAP reporter activity,[2]; [4],0.971
same,NF-kB SEAP reporter activity,[2]; [5],0.669
same,NF-kB SEAP reporter activity,[2]; [6],0.845
CCCCCCCCCCCCCCCC(=O)NC(CCSC)C(=O)NCC(=O)NC(Cc1ccc(O)cc1)C(=O)NC(CCC(N)=O)C(=O)NC(CCCCN)C(=O)NC(CCCCN)C(=O)NC(CC(C)C)C(=O)NC(CCCNC(=N)N)C(=O)NC(CO)C(=O)NC(CCSC)C(=O)NC(C(=O)NC(CC(=O)O)C(=O)NC(CCCCN)C(=O)NC(Cc1ccc(O)cc1)C(=O)NC(CCCNC(=N)N)C(=O)NC(CC(C)C)C(=O)O)C(C)O (centres undefined) (library stock concentration (final ~1000-fold dilution): 10 mM),NF-kB SEAP reporter activity,[3]; agonist: LPS (TLR4) 0.1 ug/mL,0.885
same,NF-kB SEAP reporter activity,[3]; [4],0.714
same,NF-kB SEAP reporter activity,[3]; [5],0.614
same,NF-kB SEAP reporter activity,[3]; [6],0.68
CCCCCCCCCCCCCCCC(=O)NC(CCSC)C(=O)NCC(=O)NC(Cc1ccc(O)cc1)C(=O)NC(CCC(N)=O)C(=O)NC(CCCCN)C(=O)NC(CCCCN)C(=O)NC(CC(C)C)C(=O)NC(CCCNC(=N)N)C(=O)NC(CO)C(=O)NC(CCSC)C(=O)NC(C(=O)NC(CC(=O)O)C(=O)NC(CCCCN)C(=O)NC(Cc1ccc(O)cc1)C(=O)NC(CCCNC(=N)N)C(=O)NC(CC(C)C)C(=O)O)C(C)O (centres undefined),NF-kB SEAP reporter activity,[1]; [9],1.02
same,NF-kB SEAP reporter activity,[1]; [10],1.02
COc1ccc(Oc2cc(NCCC(F)(F)F)c3ncc(-c4ccc(C(=O)NC5CC5)c(C)c4)n3n2)c(F)c1F,NF-kB SEAP reporter activity,[1]; [7],1.19
same,NF-kB SEAP reporter activity,[1]; [8],1.32
COc1ccc(Oc2cc(NCCC(F)(F)F)c3ncc(-c4ccc(C(=O)NC5CC5)c(C)c4)n3n2)c(F)c1F (library stock concentration (final ~1000-fold dilution): 10 mM),NF-kB SEAP reporter activity,[2]; agonist: LPS (TLR4) 0.1 ug/mL,2.44
same,NF-kB SEAP reporter activity,[2]; [4],1.78
same,NF-kB SEAP reporter activity,[2]; [5],0.636
same,NF-kB SEAP reporter activity,[2]; [6],0.913
COc1cccc(CCc2ccccc2OCC(CN(C)C)OC(=O)CCC(=O)O)c1.Cl (centres undefined) (library stock concentration (final ~1000-fold dilution): 10 mM),NF-kB SEAP reporter activity,[2]; agonist: LPS (TLR4) 0.1 ug/mL,1.33
same,NF-kB SEAP reporter activity,[2]; [4],0.733
same,NF-kB SEAP reporter activity,[2]; [5],1.03
same,NF-kB SEAP reporter activity,[2]; [6],0.924
COc1cccc(CCc2ccccc2OCC(CN(C)C)OC(=O)CCC(=O)O)c1.Cl (centres undefined),NF-kB SEAP reporter activity,[1]; [7],1.22
same,NF-kB SEAP reporter activity,[1]; [8],1.03
Cc1cc(Cl)ccc1OCCCC(=O)NO,NF-kB SEAP reporter activity,[1]; [7],1.35
same,NF-kB SEAP reporter activity,[1]; [8],1.31
Cc1cc(Cl)ccc1OCCCC(=O)NO (library stock concentration (final ~1000-fold dilution): 10 mM),NF-kB SEAP reporter activity,[2]; agonist: LPS (TLR4) 0.1 ug/mL,1.51
same,NF-kB SEAP reporter activity,[2]; [4],0.823
same,NF-kB SEAP reporter activity,[2]; [5],0.939
same,NF-kB SEAP reporter activity,[2]; [6],0.726
Cc1cc(C)cc(C(=O)NOCCCCCC(=O)NO)c1 (library stock concentration (final ~1000-fold dilution): 10 mM),NF-kB SEAP reporter activity,[3]; agonist: LPS (TLR4) 0.1 ug/mL,5.28
same,NF-kB SEAP reporter activity,[3]; [4],2.33
same,NF-kB SEAP reporter activity,[3]; [5],0.935
same,NF-kB SEAP reporter activity,[3]; [6],1.43
Cc1cc(C)cc(C(=O)NOCCCCCC(=O)NO)c1,NF-kB SEAP reporter activity,[1]; [9],1.41
same,NF-kB SEAP reporter activity,[1]; [10],2.74
CNC(C)C(=O)NC1CN(C(=O)CC(C)C)CCC2CCC(C(=O)NC(c3ccccc3)c3ccccc3)N2C1=O (centres undefined) (library stock concentration (final ~1000-fold dilution): 10 mM),NF-kB SEAP reporter activity,[2]; agonist: LPS (TLR4) 0.1 ug/mL,0.854
same,NF-kB SEAP reporter activity,[2]; [4],1.1
same,NF-kB SEAP reporter activity,[2]; [5],0.925
same,NF-kB SEAP reporter activity,[2]; [6],1.08
CNC(C)C(=O)NC1CN(C(=O)CC(C)C)CCC2CCC(C(=O)NC(c3ccccc3)c3ccccc3)N2C1=O (centres undefined),NF-kB SEAP reporter activity,[1]; [7],0.948
same,NF-kB SEAP reporter activity,[1]; [8],0.82
Nc1ccc(-c2cccc(C(=O)Nc3cnc4nc(N5CCOCC5)oc4c3)n2)cn1,NF-kB SEAP reporter activity,[1]; [7],1.04
same,NF-kB SEAP reporter activity,[1]; [8],1.08
Oc1cccc(-c2nc(N3CCOCC3)c3oc4ncccc4c3n2)c1,NF-kB SEAP reporter activity,[1]; [7],2.46
same,NF-kB SEAP reporter activity,[1]; [8],2.44
Oc1cccc(-c2nc(N3CCOCC3)c3oc4ncccc4c3n2)c1 (library stock concentration (final ~1000-fold dilution): 10 mM),NF-kB SEAP reporter activity,[2]; agonist: LPS (TLR4) 0.1 ug/mL,4.71
same,NF-kB SEAP reporter activity,[2]; [4],0.369
same,NF-kB SEAP reporter activity,[2]; [5],0.849
same,NF-kB SEAP reporter activity,[2]; [6],1.34
CC1(C)OCCn2c1nc1c(N3CCOCC3)nc(-c3cnc(N)nc3)nc12,NF-kB SEAP reporter activity,[1]; [7],1.02
same,NF-kB SEAP reporter activity,[1]; [8],1.07
Nc1ccc(C(=O)Nc2cccc(-c3nc(N4CCOCC4)c4oc5ncccc5c4n3)c2)cn1,NF-kB SEAP reporter activity,[1]; [7],1.77
same,NF-kB SEAP reporter activity,[1]; [8],2.3
CCn1c(-c2nonc2N)nc2cnc(Oc3cccc(NC(=O)c4ccc(OCCN5CCOCC5)cc4)c3)cc21.Cl (library stock concentration (final ~1000-fold dilution): 10 mM),NF-kB SEAP reporter activity,[2]; agonist: LPS (TLR4) 0.1 ug/mL,1.31
same,NF-kB SEAP reporter activity,[2]; [4],0.288
same,NF-kB SEAP reporter activity,[2]; [5],1.12
same,NF-kB SEAP reporter activity,[2]; [6],1.56
N#Cc1cccc(-c2c[nH]c3ncnc(N4CCOCC4)c23)c1 (library stock concentration (final ~1000-fold dilution): 10 mM),NF-kB SEAP reporter activity,[2]; agonist: LPS (TLR4) 0.1 ug/mL,0.963
same,NF-kB SEAP reporter activity,[2]; [4],0.792
same,NF-kB SEAP reporter activity,[2]; [5],0.588
same,NF-kB SEAP reporter activity,[2]; [6],0.962
CCn1c(-c2nonc2N)nc2cnc(Oc3cccc(NC(=O)c4ccc(OCCN5CCOCC5)cc4)c3)cc21.Cl,NF-kB SEAP reporter activity,[1]; [7],1.48
same,NF-kB SEAP reporter activity,[1]; [8],1.41
Nc1ccc(-c2cccc(C(=O)Nc3cnc4nc(N5CCOCC5)oc4c3)n2)cn1 (library stock concentration (final ~1000-fold dilution): 10 mM),NF-kB SEAP reporter activity,[2]; agonist: LPS (TLR4) 0.1 ug/mL,1.43
same,NF-kB SEAP reporter activity,[2]; [4],1.01
same,NF-kB SEAP reporter activity,[2]; [5],0.911
same,NF-kB SEAP reporter activity,[2]; [6],1.33
